According to PubChem BioAssay (NCATS):
Values joined by “and” are separate entries in the source; they are usually repeats but may differ in a detail not shown here. Identical values can stand only once. Inconclusive results are not listed. Entries that show only a call come without a potency. Active and inactive are the calls of the source. Unless noted, calls follow the shape of the dose curve; as a rule, active = well fitted curve in the direction sought with a large enough effect; inconclusive = small, poorly fitted or top-dose-only effect, or another doubt; inactive = no such curve, though single readings can be large; an effect the other way counts as inactive or inconclusive.

Legend:
[1] = Cell Viability - BJ (AID 421; calls by dose curve;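 also: potency is read from the fitted curve at half-maximal effect; cells exposed to compound for 40 hours at 37 °C before readout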); settings: BJ fibroblast viability, qHTS
Procedure, shortened: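 Quantitative HTS: ATP depletion in BJ cells after 40 hr compound exposure in complete culture medium, detected with CellTiter-Glo; AC50 from standard Hill fits.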

[2] = Cell Viability - HepG2 (AID 433; calls by dose curve;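 also: potency is read from the fitted curve at half-maximal effect; potency for ATP loss meaning cytotoxicity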); settings: qHTS
Procedure, shortened: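 HepG2 cells, 1500 per well, treated 40 hr at 37 °C in complete medium; viability from intracellular ATP by CellTiter-Glo luminescence. Normalized to DMSO and 100 uM tamoxifen; AC50 from Hill fit of qHTS concentration-response.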

[3] = Cell Viability - MRC5 (AID 434; calls by dose curve;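 also: potency is read from the fitted curve at half-maximal effect; potency reflects cytotoxicity seen as loss of intracellular ATP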); settings: MRC5 lung fibroblast viability, qHTS
Procedure, shortened: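 ATP luminescence read-out (CellTiter-Glo, 20 min RT) after 40 hr, 37 °C compound exposure of 1500 MRC5 cells/well. Data normalized to DMSO (basal) and 100 uM tamoxifen (100% inhibition); AC50 from standard Hill equation.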

[4] = target: Mitogen-activated protein kinase 10 (Mus musculus) (UniProt Q61831); experiment: JNK3 AlphaScreen Assay (AID 530; active = well fitted curve in either direction with a large enough effect, not every such curve was filed as active;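 also: kinase came from lysate of stimulated human HepG2 cells; signal reports phosphorylation of biotinylated GST-cJun 1-79 at Ser73 with 10 µM ATP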); settings: JNK3 lysate, c-Jun phosphorylation; series mostly up to 57.1 µM
Procedure, shortened: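 Activity was read by AlphaScreen after JNK3-containing HepG2 lysate (cytokine pre-activated) phosphorylated biotinylated GST-cJun with 10 uM ATP at room temperature. Phospho-Ser73 cJun antibody with Protein-A acceptor beads provided detection.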

[5] = Cell Viability - Renal Proximal Tubule (AID 545); settings: renal proximal tubule cells viability; at 91.7 µM (top of the series), primary cells of rat origin unless noted; also: nearly all actives have a fitted effect of over 40% in size
Procedure, shortened: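 Rat renal proximal tubule primary cells, 1000/well, exposed to compounds for 40 hr at 37 °C in complete medium; cellular ATP read by CellTiter-Glo luminescence. AC50 from concentration-response fitted with standard Hill equation.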

[6] = Cell Viability - Mesenchymal (AID 546); settings: mesenchymal cells viability, qHTS; series mostly up to 91.7 µM;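 also: cells exposed to compound for 40 hours before reading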
Procedure, shortened: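 Human renal mesenchymal cells (glomerulus-derived), 1000 cells/well, 5 hr 37 °C pre-incubation; compound 40 hr, 37 °C; CellTiter-Glo, 20 min RT; luminescence; AC50 via Hill equation.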

[7] = Cellular Toxicity (caspase-3) Jurkat (AID 655); settings: Jurkat caspase-3 activation, luminescence, DMSO = 0%, tamoxifen = 100%; at 92.2 µM (top of the series);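 also: cells exposed to compound for 16 h at 37 °C before reading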
Procedure, shortened: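 Jurkat cells (5000/well) in complete medium exposed 16 h at 37 C; caspase-3/7 activity read by Caspase-Glo luminescence after 20 min at room temperature. Normalized to DMSO and 100 uM tamoxifen; AC50 from Hill fits.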

[8] = Cellular Toxicity (caspase-3) HUV-EC-C (AID 656); settings: HUV-EC-C cells, caspase-3 activation (apoptosis), vehicle = 0, 100 µM tamoxifen = 100%; series mostly up to 92.2 µM
Procedure, shortened: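 HUV-EC-C cells (1000/well) in complete medium, compound-treated 16 h at 37 °C; caspase-3/7 activity read by Caspase-Glo 3/7 luminescence. Normalized to DMSO (basal) and 100 uM tamoxifen (100%); AC50 from Hill-equation concentration-response fits.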

[9] = Cellular Toxicity (caspase-3) SHSY5Y (AID 657); settings: SH-SY5Y caspase-3 activation, DMSO zero, 10 µM staurosporine = 100%; series mostly up to 91.7 µM
Procedure, shortened: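 SH-SY5Y human neuroblastoma cells, 1500/well, exposed to compound for 16 hours at 37 °C in complete medium. Caspase-3/7 activity read by Caspase-Glo luminescence after 1 hr at room temperature, normalized to DMSO and 10 uM staurosporine; AC50 from Hill fit.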

[10] = Cellular Toxicity (caspase-3) BJ (AID 658); settings: BJ fibroblasts, luminescence, normalized: DMSO 0%, staurosporine 100%; series mostly up to 91.7 µM
Procedure, shortened: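 qHTS, BJ fibroblasts, 1000 cells/well; 5 hr preincubation, 16 hr compound, 37 °C; Caspase-Glo 3/7 reagent, 1 hr RT; luminescence. DMSO = 0%, 10 uM staurosporine = 100%. Hill-equation AC50.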

[11] = Cellular Toxicity (caspase-3) MRC-5 (AID 659); settings: MRC-5 cells, luminescence, normalized: DMSO 0%, 10 µM staurosporine 100%; series mostly up to 91.7 µM
Procedure, shortened: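 MRC-5 fibroblasts, 1500/well; 16 h cpd, 37 °C; Caspase-Glo 3/7, 1 h RT; lumi read. Norm: DMSO = 0%, 10 uM staurosporine = 100%. Hill-fit AC50 from qHTS conc-response.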

[12] = Cellular Toxicity (caspase-3) Mesangial (AID 660); settings: mesangial cells, normalized: DMSO 0%, 100 µM tamoxifen 100%; series mostly up to 91.7 µM;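 also: cells exposed to compound for 16 h before the caspase read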
Procedure, shortened: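 Caspase 3/7 activation measured by Caspase-Glo 3/7 luminescence (20 min, room temperature) following 16 h exposure of mesangial cells (1000/well); AC50 from Hill-equation fit, normalized to DMSO and 100 uM tamoxifen.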

[13] = Cellular Toxicity (caspase-3) SK-N-SH (AID 661); settings: SK-N-SH caspase-3 activation, qHTS, DMSO as zero, staurosporine as full; series mostly up to 91.7 µM
Procedure, shortened: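 Caspase 3/7 activation was read by luminogenic substrate cleavage after 16 hour treatment of SK-N-SH cells. Signal was scaled between DMSO and 10 uM staurosporine, and concentration-response data were fitted with the Hill equation for AC50.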

[14] = Cellular Toxicity (caspase-3) H-4-II-E (AID 663); settings: H-4-II-E rat hepatoma, scaled: DMSO 0%, 100 µM tamoxifen 100%; series mostly up to 92.2 µM;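 also: cells exposed to compound for 16 hr before readout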
Procedure, shortened: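 H-4-II-E rat hepatoma, 1500 cells/well, 5 hr settle at 37 °C; compound 16 hr, 37 °C, complete medium; Caspase-Glo 3/7, 20 min RT; luminescence. DMSO = 0%, 100 uM tamoxifen = 100%; Hill-equation AC50.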

[15] = Cellular Toxicity (caspase-3) Renal Proximal Tubule (AID 667); settings: renal proximal tubule cells; at 91.7 µM (top of the series), primary cells freshly taken from rat, solvent-only wells 0%, staurosporine 100% unless noted;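 also: cells exposed to compound for 16 hours at 37 °C before detection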
Procedure, shortened: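 Freshly isolated primary rat kidney proximal tubule cells, 1000/well, treated 16 hr at 37 °C, then Caspase-Glo 3/7 luminescence after 1 hr. Normalized to DMSO and 10 uM staurosporine; AC50 from Hill fit.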

[16] = qHTS Assay for Identification of Small Molecule Inducers of Hypoxia Response (AID 2120; active = well fitted curve in the direction sought with a large enough effect in the signal ratio, with a control signal flat, not every such curve was filed as active; the % refers to the signal ratio); settings: hypoxia response reporter cells, beta-lactamase ratio readout; series mostly up to 104 µM
Procedure, shortened: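 Reporter induction read as the CCF4 blue/green (460nm/530nm) emission ratio after 2.5 h dye loading at room temperature. ME-180 HRE-beta-lactamase cells received titrated compounds for 17 h at 37 degrees Celsius; AC50 values derived.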

[17] = qHTS assay for small molecule agonists of retinoid X receptor alpha signaling (AID 588544); settings: HEK293T RXRa-UAS-bla, beta-lactamase reporter, 18 h; 530 nm emission
[18] = qHTS assay for small molecule agonists of the antioxidant response element (ARE) signaling pathway measured by Nrf2-dependant transcriptional activity - cell viability counter screen (AID 720653; active = well fitted curve in the direction sought with a large enough effect in the repeat runs; an effect the other way counts as inactive or inconclusive); settings: ARE-bla HepG2 viability, CellTiter-Glo ATP luminescence, 16 h; stronger effect = lower value
Procedure, shortened: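 ARE-bla HepG2 cells treated with compounds for 16 h at 37C; this counter screen measures viability as intracellular ATP by CellTiter-Glo luminescence after 30 min at room temperature.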

[19] = qHTS assay for cell viability of HEK293 cells (AID 743288); settings: ATP luminescence (CellTiter-Glo), 18 h; max response: stronger effect = lower value; also: nearly all actives have a fitted effect of over 50% in size
Procedure, shortened: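 Steps: plate 2,000 parental HEK293 cells per well; incubate ≥5 h, 37 C; add compounds in DMSO; incubate 18 h, 37 C; add CellTiter-Glo; wait 30 min at room temperature; read luminescence.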

[20] = qHTS assay for cell viability of the p53RE-bla HCT-116 cell line (AID 743292); settings: p53RE-bla HCT-116 viability, ATP luminescence, 16 h; series mostly up to 95 µM; also: nearly all actives have a fitted effect of over 55% in size
Procedure, shortened: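 CellSensor p53RE-bla HCT-116 cells (4,000/well) pre-incubated 5 h at 37 C, then exposed to compounds in DMSO for 16 h at 37 C. Viability read as ATP content by CellTiter-Glo luminescence after 30 min at room temperature.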

SMILES	Potency [1]	Potency [2]	Potency [3]	outcome [4]	activity change, negative = cytotoxicity [5]	outcome [6]	caspase-3 activation [7]	outcome [8]	outcome [9]	outcome [10]	outcome [11]	outcome [12]	outcome [13]	outcome [14]	caspase-3 activation [15]	outcome [16]	max response [17]	max response [18]	max response [19]	Potency [20]
C=CC(N)=O	> 92 µM (inactive)	> 92 µM (inactive)	> 92 µM (inactive)	inactive	6.17% (inactive) and -0.476% (inactive)	inactive	0.421% (inactive) and 0.897% (inactive)	inactive	inactive	inactive	inactive	inactive	inactive	inactive	6.41% (inactive) and -1% (inactive)	inactive	-5.65% and -3.81%	-3.97% (inactive) and 4.84% (inactive) and 3.74% (inactive)	-9.64% (inactive) and 2.95% (inactive) and 5.31% (inactive)	inactive
CCSC(=O)Cl	> 92 µM (inactive)	> 92 µM (inactive)	> 92 µM (inactive)	inactive	-4.42% (inactive)	inactive	-0.54% (inactive)	inactive	inactive	inactive	inactive	inactive	inactive	inactive	8.48% (inactive)	inactive	-20.5%	0.254% (inactive)	-2.01% (inactive)	inactive
ClC(Cl)=C(Cl)C(Cl)=C(Cl)Cl	> 92 µM (inactive)	> 92 µM (inactive)	> 92 µM (inactive)	inactive	-4.45% (inactive)	inactive	-0.64% (inactive)	inactive	inactive	inactive	inactive	inactive	inactive	inactive	5.5% (inactive)	inactive	-9.28% and -8.5%	5.78% (inactive) and -15% (inactive)	3.55% (inactive) and -1.89% (inactive)	inactive
BrCCBr	> 92 µM (inactive)	> 92 µM (inactive)	> 92 µM (inactive)	inactive	-6.16% (inactive)	inactive	-0.244% (inactive)	inactive	inactive	inactive	inactive	inactive	inactive	inactive	-15.1% (inactive)	inactive	-0.875% and -18.5%	2.36% (inactive) and -0.33% (inactive)	2.15% (inactive) and 1.92% (inactive)	inactive
CC(C)(c1ccccc1)c1ccc(O)cc1	> 92 µM (inactive)	> 92 µM (inactive)	> 92 µM (inactive)	inactive	-9.32% (inactive)	inactive	11.6% (inactive)	inactive	inactive	inactive	inactive	inactive	inactive	inactive	4.59% (inactive)	inactive	-10.3% and -15.2%	9.52% (inactive) and -12.4% (inactive)	-13.3% (inactive) and 1.83% (inactive)	inactive
